Laboratory results published in ChEMBL document CHEMBL2218924, “A broad activity screen in support of a chemogenomic map for kinase signalling research and drug discovery” (Biochem J, 2013).

Columns and labels:
[1] = target: Tyrosine-protein kinase Lck (Homo sapiens) (UniProt P06239); details: at 10 µM
[2] = target: Tyrosine-protein kinase Lck (Homo sapiens) (UniProt P06239); details: at 1 µM
[3] = target: Tyrosine-protein kinase Lck (Homo sapiens) (UniProt P06239); details: at 10 µM; remark: listed apart in the source
[4] = target: Tyrosine-protein kinase Lyn (Homo sapiens) (UniProt P07948); details: at 1 µM
[5] = target: Tyrosine-protein kinase Lyn (Homo sapiens) (UniProt P07948); details: at 10 µM
[6] = target: Mitogen-activated protein kinase 1 (Homo sapiens) (UniProt P28482); details: at 1 µM
[7] = target: MAP kinase-activated protein kinase 2 (Homo sapiens) (UniProt P49137); details: at 1 µM
[8] = target: MAP kinase-activated protein kinase 2 (Homo sapiens) (UniProt P49137); details: at 10 µM
[9] = target: MAP kinase-activated protein kinase 3 (Homo sapiens) (UniProt Q16644); details: at 10 µM
[10] = target: Serine/threonine-protein kinase MARK1 (Homo sapiens) (UniProt Q9P0L2); details: at 1 µM
[11] = target: Serine/threonine-protein kinase MARK1 (Homo sapiens) (UniProt Q9P0L2); details: at 10 µM
[12] = target: Dual specificity mitogen-activated protein kinase kinase 1 (Homo sapiens) (UniProt Q02750); details: at 1 µM
[13] = target: Dual specificity mitogen-activated protein kinase kinase 1 (Homo sapiens) (UniProt Q02750); details: at 10 µM
[14] = target: Maternal embryonic leucine zipper kinase (Homo sapiens) (UniProt Q14680); details: at 1 µM
[15] = target: Maternal embryonic leucine zipper kinase (Homo sapiens) (UniProt Q14680); details: at 10 µM
[16] = target: Misshapen-like kinase 1 (Homo sapiens) (UniProt Q8N4C8); details: at 1 µM
[17] = target: Misshapen-like kinase 1 (Homo sapiens) (UniProt Q8N4C8); details: at 10 µM
[18] = target: Mitogen-activated protein kinase 3 (Homo sapiens) (UniProt P27361); details: at 1 µM
[19] = target: Mitogen-activated protein kinase 3 (Homo sapiens) (UniProt P27361); details: at 10 µM
[20] = target: Mitogen-activated protein kinase 1 (Homo sapiens) (UniProt P28482); details: at 10 µM

Sequence of MAP kinase-activated protein kinase 3 (Homo sapiens) (Q16644 whole entry, looked up): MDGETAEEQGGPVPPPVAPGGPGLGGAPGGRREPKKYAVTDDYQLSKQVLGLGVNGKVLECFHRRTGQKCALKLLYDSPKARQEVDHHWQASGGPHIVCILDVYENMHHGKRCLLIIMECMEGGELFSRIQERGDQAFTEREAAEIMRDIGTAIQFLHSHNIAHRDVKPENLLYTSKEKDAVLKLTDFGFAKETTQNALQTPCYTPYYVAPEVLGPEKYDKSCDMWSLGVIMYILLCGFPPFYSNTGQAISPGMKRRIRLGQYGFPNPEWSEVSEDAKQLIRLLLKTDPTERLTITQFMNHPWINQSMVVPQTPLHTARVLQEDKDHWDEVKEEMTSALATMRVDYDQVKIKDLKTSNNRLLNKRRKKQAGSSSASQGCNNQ
Sequence of Maternal embryonic leucine zipper kinase (Homo sapiens) (Q14680 whole entry, looked up): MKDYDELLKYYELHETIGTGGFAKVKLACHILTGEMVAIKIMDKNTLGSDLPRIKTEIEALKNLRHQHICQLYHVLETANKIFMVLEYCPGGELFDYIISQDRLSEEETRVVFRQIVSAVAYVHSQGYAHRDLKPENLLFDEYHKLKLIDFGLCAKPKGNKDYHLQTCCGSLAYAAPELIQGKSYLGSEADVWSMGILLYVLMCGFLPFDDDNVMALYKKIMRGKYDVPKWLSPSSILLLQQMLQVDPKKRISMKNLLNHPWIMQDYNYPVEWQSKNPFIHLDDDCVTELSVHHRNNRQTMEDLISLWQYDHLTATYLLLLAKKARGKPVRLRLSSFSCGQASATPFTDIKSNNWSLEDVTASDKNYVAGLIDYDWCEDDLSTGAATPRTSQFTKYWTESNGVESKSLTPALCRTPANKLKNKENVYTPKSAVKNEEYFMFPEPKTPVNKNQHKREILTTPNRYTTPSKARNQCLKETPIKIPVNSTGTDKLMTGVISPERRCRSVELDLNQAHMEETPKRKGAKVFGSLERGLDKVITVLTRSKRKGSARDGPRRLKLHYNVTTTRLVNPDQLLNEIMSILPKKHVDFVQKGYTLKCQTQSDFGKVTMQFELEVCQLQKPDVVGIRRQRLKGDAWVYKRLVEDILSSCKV
Sequence of Mitogen-activated protein kinase 1 (Homo sapiens) (P28482 whole entry): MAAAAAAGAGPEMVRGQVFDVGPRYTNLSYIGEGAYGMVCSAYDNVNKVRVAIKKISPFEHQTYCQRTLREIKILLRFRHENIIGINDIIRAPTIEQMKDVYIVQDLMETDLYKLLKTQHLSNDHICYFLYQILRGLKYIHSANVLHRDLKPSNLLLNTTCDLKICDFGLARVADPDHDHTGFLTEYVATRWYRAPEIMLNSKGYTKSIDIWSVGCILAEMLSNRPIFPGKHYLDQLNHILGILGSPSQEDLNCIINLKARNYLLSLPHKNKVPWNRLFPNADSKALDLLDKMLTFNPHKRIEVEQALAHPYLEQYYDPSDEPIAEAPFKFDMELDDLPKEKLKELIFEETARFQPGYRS
Sequence of Tyrosine-protein kinase Lyn (Homo sapiens) (P07948 2-512 limits assumed): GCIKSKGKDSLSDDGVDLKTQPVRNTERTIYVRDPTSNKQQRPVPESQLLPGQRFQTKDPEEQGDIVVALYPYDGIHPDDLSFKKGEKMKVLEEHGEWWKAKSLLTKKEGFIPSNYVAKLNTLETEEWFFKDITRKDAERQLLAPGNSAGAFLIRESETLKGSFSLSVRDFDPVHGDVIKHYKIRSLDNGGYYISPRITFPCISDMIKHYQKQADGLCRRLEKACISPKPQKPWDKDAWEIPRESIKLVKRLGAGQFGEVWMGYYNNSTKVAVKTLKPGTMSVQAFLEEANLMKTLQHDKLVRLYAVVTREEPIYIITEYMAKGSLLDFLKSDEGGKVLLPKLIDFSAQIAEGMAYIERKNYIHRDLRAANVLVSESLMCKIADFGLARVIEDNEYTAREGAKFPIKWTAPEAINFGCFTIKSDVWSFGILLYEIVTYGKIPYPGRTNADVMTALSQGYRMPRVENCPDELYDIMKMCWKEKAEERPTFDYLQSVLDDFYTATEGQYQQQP
Sequence of Misshapen-like kinase 1 (Homo sapiens) (Q8N4C8 whole entry, looked up): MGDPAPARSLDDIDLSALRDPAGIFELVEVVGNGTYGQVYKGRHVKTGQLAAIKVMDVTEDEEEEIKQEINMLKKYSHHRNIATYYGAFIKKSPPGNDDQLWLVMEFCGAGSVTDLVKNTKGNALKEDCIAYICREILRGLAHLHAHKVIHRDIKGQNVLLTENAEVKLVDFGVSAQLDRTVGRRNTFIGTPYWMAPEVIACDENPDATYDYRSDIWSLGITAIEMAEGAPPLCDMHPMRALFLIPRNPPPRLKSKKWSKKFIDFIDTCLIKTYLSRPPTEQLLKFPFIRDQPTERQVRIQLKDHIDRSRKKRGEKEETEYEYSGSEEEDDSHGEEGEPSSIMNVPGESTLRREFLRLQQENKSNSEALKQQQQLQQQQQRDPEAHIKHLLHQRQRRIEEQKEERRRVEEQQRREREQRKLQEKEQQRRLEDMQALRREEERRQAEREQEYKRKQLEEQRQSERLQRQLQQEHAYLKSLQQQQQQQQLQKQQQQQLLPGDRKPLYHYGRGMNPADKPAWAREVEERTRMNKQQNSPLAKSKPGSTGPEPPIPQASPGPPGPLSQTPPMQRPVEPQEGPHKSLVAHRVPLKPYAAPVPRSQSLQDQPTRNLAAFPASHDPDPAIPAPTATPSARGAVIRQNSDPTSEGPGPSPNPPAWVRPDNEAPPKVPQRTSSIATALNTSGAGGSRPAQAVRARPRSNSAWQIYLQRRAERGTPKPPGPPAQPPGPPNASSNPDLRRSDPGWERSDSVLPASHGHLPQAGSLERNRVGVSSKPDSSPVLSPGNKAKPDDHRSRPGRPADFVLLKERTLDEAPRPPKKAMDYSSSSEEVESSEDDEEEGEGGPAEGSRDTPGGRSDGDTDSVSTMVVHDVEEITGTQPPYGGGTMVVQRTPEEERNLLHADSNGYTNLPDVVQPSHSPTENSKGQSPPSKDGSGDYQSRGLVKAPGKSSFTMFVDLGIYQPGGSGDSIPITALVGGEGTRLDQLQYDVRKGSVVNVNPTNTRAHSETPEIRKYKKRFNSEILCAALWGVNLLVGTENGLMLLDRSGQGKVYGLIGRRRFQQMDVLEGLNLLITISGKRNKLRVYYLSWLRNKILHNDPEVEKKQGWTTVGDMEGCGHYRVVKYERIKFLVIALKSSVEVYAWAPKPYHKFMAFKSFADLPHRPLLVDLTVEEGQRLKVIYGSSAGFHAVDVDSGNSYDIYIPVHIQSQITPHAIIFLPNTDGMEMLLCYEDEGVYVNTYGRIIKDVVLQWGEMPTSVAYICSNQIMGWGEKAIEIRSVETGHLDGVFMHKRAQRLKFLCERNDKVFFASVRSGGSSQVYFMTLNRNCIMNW
Sequence of Mitogen-activated protein kinase 3 (Homo sapiens) (P27361 whole entry): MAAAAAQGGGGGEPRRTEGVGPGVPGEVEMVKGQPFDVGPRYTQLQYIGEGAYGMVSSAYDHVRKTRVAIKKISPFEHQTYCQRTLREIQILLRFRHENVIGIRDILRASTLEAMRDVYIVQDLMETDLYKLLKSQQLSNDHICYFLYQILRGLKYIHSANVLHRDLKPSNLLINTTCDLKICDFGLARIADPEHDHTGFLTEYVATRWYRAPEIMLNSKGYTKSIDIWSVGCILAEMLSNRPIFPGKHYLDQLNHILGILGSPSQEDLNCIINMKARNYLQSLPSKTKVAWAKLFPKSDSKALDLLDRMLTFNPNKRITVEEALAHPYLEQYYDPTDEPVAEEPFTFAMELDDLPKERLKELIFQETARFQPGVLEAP
Sequence of Dual specificity mitogen-activated protein kinase kinase 1 (Homo sapiens) (Q02750 whole entry): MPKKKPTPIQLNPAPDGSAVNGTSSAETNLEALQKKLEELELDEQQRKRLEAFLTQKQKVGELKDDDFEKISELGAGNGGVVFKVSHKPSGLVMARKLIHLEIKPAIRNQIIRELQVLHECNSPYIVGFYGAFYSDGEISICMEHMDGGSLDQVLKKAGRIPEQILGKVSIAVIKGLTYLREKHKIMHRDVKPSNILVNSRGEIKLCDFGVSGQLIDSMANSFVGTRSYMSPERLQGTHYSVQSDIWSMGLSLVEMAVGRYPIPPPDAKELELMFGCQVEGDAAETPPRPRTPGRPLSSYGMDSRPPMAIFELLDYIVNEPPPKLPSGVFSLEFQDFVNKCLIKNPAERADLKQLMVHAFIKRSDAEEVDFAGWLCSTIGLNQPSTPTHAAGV
Sequence of Tyrosine-protein kinase Lck (Homo sapiens) (P06239 2-509 limits assumed): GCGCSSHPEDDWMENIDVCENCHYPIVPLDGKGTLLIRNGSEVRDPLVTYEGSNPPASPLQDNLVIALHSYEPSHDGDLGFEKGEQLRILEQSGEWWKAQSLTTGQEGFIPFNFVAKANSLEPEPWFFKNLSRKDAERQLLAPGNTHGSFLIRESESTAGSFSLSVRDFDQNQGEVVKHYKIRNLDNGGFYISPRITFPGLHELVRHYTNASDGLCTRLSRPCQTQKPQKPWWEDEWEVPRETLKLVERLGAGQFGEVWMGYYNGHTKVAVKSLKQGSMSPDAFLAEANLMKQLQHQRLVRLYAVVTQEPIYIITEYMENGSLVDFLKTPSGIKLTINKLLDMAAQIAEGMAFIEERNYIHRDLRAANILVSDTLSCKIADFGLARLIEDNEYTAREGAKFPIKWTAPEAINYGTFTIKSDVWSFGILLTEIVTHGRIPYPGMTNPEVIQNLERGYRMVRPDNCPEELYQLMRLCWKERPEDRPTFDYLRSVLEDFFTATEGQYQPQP
Sequence of MAP kinase-activated protein kinase 2 (Homo sapiens) (P49137 whole entry, looked up): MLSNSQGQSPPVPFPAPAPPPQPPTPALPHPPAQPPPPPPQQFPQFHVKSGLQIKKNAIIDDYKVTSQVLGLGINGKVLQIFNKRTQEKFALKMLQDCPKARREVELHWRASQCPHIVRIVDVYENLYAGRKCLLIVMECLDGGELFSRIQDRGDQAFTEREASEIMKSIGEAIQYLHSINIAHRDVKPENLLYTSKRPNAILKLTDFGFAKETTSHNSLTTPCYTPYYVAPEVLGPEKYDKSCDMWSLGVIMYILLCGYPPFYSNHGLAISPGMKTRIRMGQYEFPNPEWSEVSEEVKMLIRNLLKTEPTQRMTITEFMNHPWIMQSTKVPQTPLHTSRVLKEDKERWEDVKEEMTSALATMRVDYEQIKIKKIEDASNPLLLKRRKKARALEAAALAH

Compound	residual activity [1] [%]	residual activity [2] [%]	residual activity [3] [%]	residual activity [4] [%]	residual activity [5] [%]	residual activity [6] [%]	residual activity [7] [%]	residual activity [8] [%]	residual activity [9] [%]	residual activity [10] [%]	residual activity [11] [%]	residual activity [12] [%]	residual activity [13] [%]	residual activity [14] [%]	residual activity [15] [%]	residual activity [16] [%]	residual activity [17] [%]	residual activity [18] [%]	residual activity [19] [%]	residual activity [20] [%]
O=C1Nc2ccccc2/C1=C1/Nc2ccccc2/C1=N\OCCC(O)CO (stereo not given)	5	5	8	4	-1	108	78	61	80	40	8	26	21	7	5	44	17			
CC(=O)c1ccc(N2CCOCC2)cc1O				105	98		100		111	93	91	102		90	100	108	88	91	89	
Cc1cc2ncc(-c3ccccc3)nc2cc1C	97	91	101	74	75	100		93	93	84	90		90	72	77	94	82	87	86	100
N#CC(C#N)=C(N)/C(C#N)=C/c1ccc(O)cc1				93	70	118	94	87		89	75			70	78	89	88			
c1ccc2c(-c3ccncc3)c[nH]c2c1	79	94	101	105	91	101	90	94	101	81	77	87	75	91	76	85	43	77	87	99
O=C1NC(=O)c2c1c1c3ccccc3[nH]c1c1[nH]c3cc(Br)ccc3c21	62	95	95	72	69	111	98	93	89	67	34	75	98	87	82	109	90	103	104	99
Nc1ccc2ncnc(NCCc3ccc(Oc4ccccc4)cc3)c2c1	45	83	20	24	11	104	70	106	105	87	62	99	101	63	40	101	82	122	74	86
Cc1cccc(-c2[nH]c(C(C)(C)C)nc2-c2ccc3c(c2)OCO3)n1	86	95	92	91	76	105	92	96		85	77		96	75	103	101	90	90	94	
COc1cc2ncnc(N3CCN(C(=O)Nc4ccc(Oc5ccccc5)cc4)CC3)c2cc1OC	59	92	68	98	100	106	99	110	117	86	78	115	94	81	101	95	88	76	95	105
O=C(Nc1cccc(Nc2cc(Nc3cccc(C(F)(F)F)c3)ncn2)c1)C1CC1	29	85	81	62	18	102	89	71	91	83	79	78	88	89	89	105	97	96	85	103
CO[C@@H]1[C@H](N(C)C(=O)c2ccccc2)C[C@H]2O[C@]1(C)n1c3ccccc3c3c4c(c5c6ccccc6n2c5c31)C(=O)NC4	5	5	6	6	2	101	75	47	37	1	0	74	56	5	2	52	18	75		98
Nc1cccc(-c2cc3c(Oc4cccc(O)c4)ncnc3[nH]2)c1	7	4	0	2	-1	120	71	82		51	11	94	102	73	29	41	7			83
C[C@@H](N)[C@H]1CC[C@H](C(=O)Nc2ccncc2)CC1				99	100	102		82	85	95		104	106	105	87	99	108	113	109	105
c1ccc(-c2n[nH]cc2-c2ccnc3ccccc23)nc1	71	91	66	90	24	96	101	109	125	93	81			97	82	72	27	88	83	109
Cn1cnc2cc3c(Nc4cccc(Br)c4)ncnc3cc21	24	41	34	8	2	107	108	94	87	102	94	91	88	92	103	103	75	103	85	95
O=C1Nc2ccc(Br)cc2/C1=C\c1cc2c([nH]1)CCCC2				21	22	104	108	106	101	72	59			78						106
